# From PubChem BioAssay
# SDO1 yeast rescue: sdo1-depleted yeast growth rescue | S. cerevisiae sdo1-depleted JHY4D growth rescue, OD600 30 h; hits give high values; pdr5 snq2 efflux-pump mutant strain | z-score at 10 µM | 140,000 tested, 0.21% active;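 active = z-score above 3 at both the 24 hr and the 30 hr optical density reads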;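 also: z-score against mean and SD of all compound wells on the same plate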
# PTK2B oligo ant: Pyk2 (human) oligomerization antagonism; Q14289; Q293 cells, Pyk2 FERM NanoBiT luminescence; hits give low values; z-score (the deposit names both 25 µM and 10 µM); 99,000 tested, 0.83% active;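 active = Z-score of -3 or lower, scaled per plate to the spread of control and sample wells; inactive = z-score above -3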;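 also: negative z-score means lost luminescence so less FERM oligomerization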
# Cav32 inh: human Cav3.2 channel inhibition, primary screen | O95180 | B-score at 10 µM | 100,000 tested, 4% active | Cav3.2-expressing cells, Fluo-4 calcium fluorescence FDSS; hits give low values;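 active = single-dose well whose peak fluorescence ratio is a statistical outlier from its plate by either plate-standardised score or position-corrected B-score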
# PLK1 PBD inh: blocks phosphopeptide binding to human Plk1 polo box domain. P53350. Plk1 PBD phosphopeptide binding, fluorescence polarization. inhibition, %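 (tested at about 20 µM)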. 97,000 tested, 0.13% active; in the data active = inhibition above about 34%, passing the limit was not always enough
# Target sequence (P53350 whole entry, looked up, the tested form may be a part): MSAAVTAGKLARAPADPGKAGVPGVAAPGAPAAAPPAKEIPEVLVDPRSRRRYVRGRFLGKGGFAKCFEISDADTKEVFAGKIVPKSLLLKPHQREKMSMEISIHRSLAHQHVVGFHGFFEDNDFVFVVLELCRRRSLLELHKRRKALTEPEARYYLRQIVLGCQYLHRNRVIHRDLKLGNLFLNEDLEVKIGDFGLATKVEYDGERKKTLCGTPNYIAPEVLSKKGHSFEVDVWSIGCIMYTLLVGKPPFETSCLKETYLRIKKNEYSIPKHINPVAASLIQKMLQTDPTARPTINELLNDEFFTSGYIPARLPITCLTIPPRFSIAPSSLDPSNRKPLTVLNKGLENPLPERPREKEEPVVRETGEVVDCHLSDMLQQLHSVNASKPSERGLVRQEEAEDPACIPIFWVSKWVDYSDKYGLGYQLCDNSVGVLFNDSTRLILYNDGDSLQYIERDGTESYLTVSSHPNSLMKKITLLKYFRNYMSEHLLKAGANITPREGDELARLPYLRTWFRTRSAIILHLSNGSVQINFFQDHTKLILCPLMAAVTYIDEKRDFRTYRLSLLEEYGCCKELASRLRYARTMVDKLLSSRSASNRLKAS
# hDAT+cocaine: human DAT dopamine uptake with cocaine, either direction; Q01959; LLC-PK1 hDAT cells, [14C]-dopamine uptake with cocaine IC80; actives deviate in either direction; B-score at 10 µM; 110,000 tested, 1.3% active;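 active = Z score or B-score, a plate-position-corrected score, falls beyond the plate's 99.7% confidence bounds, in either direction; inactive = both scores lie inside the 99.7% bounds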;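 also: scored against the spread of the other compound wells on the same plate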
# PLK1 inh: inhibitors of human PLK1 kinase. recombinant PLK1 kinase, TR-FRET peptide phosphorylation. inhibition, % at 10 µM. 97,000 tested, 0.53% active. P53350;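 active = inhibition of 50% or more in the single-concentration screen; inactive = inhibition below 50%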;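 also: 0% = DMSO max control and 100% = H-89 dihydrochloride min control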
# Starred values were filed as active, the others as inactive; / = no result shown. Shown are actives, neighbours in structure and some others; about 4.7% of the full set was active somewhere.
SMILES,SDO1 yeast rescue,PTK2B oligo ant,Cav32 inh,PLK1 PBD inh,hDAT+cocaine,PLK1 inh
Cc1ccc(-c2n[nH]c(=S)n2/N=C/c2c(C)nn(-c3ccccc3)c2C)cc1,-1.69,/,/,/,/,/
O=[N+]([O-])c1ccc2nc(-c3ccccc3)n(OCc3ccc(Cl)cc3)c2c1,-0.46,-0.98,-4.45*,-18.9,1.43,-3.2
Cc1nc(CS(=O)(=O)c2ccc(Cl)cc2)cc(Sc2ccc(Cl)cc2)n1,-2.14,1.27,-5.32*,8.8,0.0178,-1.9
COc1cc(CNC(C)(C)C)cc(Br)c1OCc1cccs1,0.71,/,/,/,/,/
CCC(C)(C)NC(=O)C(c1ccc(OC)cc1)N(Cc1cccs1)C(=O)CCC(=O)Nc1cc(C)on1 (stereo not given),0.36,0.15,-5.5*,2.4,2.07,-1.3
O=C(Nc1ccc(-c2cn3ccsc3n2)cc1)c1ccc(F)c(S(=O)(=O)N2CCOCC2)c1,0.42,-3.68*,0.821,18.5,-0.162,-7.3
COc1ccc(C(C(=O)NC2CCCCC2)N(C(=O)CCl)c2cccc(Cl)c2)cc1 (stereo not given),-0.88,/,/,/,/,/
C/C=C1\COC(C(=O)NCCN2CCCC2)(C(F)(F)F)C=C1C=C1CCCCC1 (stereo not given),/,/,-2.64,/,0.775,/
Cc1ccn2c(-c3csc(NCc4ccccc4)n3)c(C)nc2c1,-1.87,1.44,0.888,14.8,2.9*,7.4
COc1ccc(NC(=O)CSc2nnc(Cc3cccn3C)n2-c2ccc(OC)cc2)cc1,-0.69,/,-8.09*,/,-0.0233,/
CCC(C(=O)NC1CCCC1)N(C(=O)Cn1nnc(-c2ccc(OC)c(OC)c2)n1)C1CCCCC1 (stereo not given),-0.3,0.63,-0.177,24.6,1.72,-2.7
Cc1ccc(S(=O)(=O)NNC(=O)C2Cc3c(ccc4ccccc34)O2)cc1 (stereo not given),-0.8,1.4,-2.21,-12.2,-8.52*,-10.6
Cn1c2ccccc2n2c(=O)c(=O)n(CC(=O)c3ccc(Cl)cc3)nc12,-0.07,/,/,/,/,/
CCOC(=O)C1=C(N)Oc2ccc3ccccc3c2C1c1cccnc1 (stereo not given),-0.6,-3.15*,-0.843,-10.9,-0.631,-14.6
O=C(CSc1ncc(C(F)(F)F)cc1Cl)N1CCN(S(=O)(=O)c2ccc(Cl)cc2)CC1,-0.98,-0.7,/,-1.1,/,3.7
O=c1cc(-c2ccccc2)[nH]n1-c1ccc([N+](=O)[O-])cc1,0.24,-0.68,-4.05*,4.5,-2.48*,-11.6
CCOC(=O)c1nn(-c2cccc(OC)c2)c(-c2ccccc2)c1C(=O)c1ccccc1,0.33,-4.25*,-3.15,-25.1,-0.816,-0.8
CCOC(=O)c1sc(=S)n(CC)c1N,2.65,-0.15,0.477,/,-0.403,/
COc1ccc(Cl)cc1C(=O)Nc1ccccc1N1CCN(C(=O)C(C)C)CC1,-1.04,0.85,-4.22*,-13.6,1.17,0.5
COc1ccc(CCNC(=O)C(=O)NCc2ccc(C)cc2)cc1OC,-0.49,0.31,-0.0636,-28.3,0.652,-12.6
Cc1ccc2nc(NC(=O)CSc3nnc(C)c(=O)n3N)sc2c1,0.57,/,/,/,/,/
O=C1c2ccccc2N2C(=O)c3ccccc3[C@H]2N1c1ccccc1,-0.71,-0.08,/,14.9,-2.66*,-11.3
C=CCOC(=O)C(C#N)c1nc2ccccc2nc1N1CCN(c2ccccc2OC)CC1 (stereo not given),-1.47,-1.14,-9.25*,/,-0.359,/
C=CCOC(=O)C(C#N)c1nc2ccccc2nc1N1CCN(Cc2ccccc2)CC1 (stereo not given),-1.45,-0.43,0.0113,/,0.0818,/
COC(=O)c1c(NC(=O)CSc2nnc(CNc3ccc(Cl)cc3)o2)sc(C)c1C,-1.24,-1.03,-1.14,-7.3,0.558,-4.0
SMILES,SDO1 yeast rescue,PTK2B oligo ant,Cav32 inh,PLK1 PBD inh,hDAT+cocaine,PLK1 inh
N#CC1(Cc2ccc(Cl)cc2)c2ccccc2C=CN1C(=O)c1ccccc1 (stereo not given),-0.85,1.06,-3.15*,17.3,-0.756,-16.1
CCOC(=O)Cc1csc(NC(=O)COc2ccc(N(C)S(=O)(=O)c3ccc(C)cc3)cc2)n1,-0.37,-3.9*,-6.52*,5.7,0.0651,5.8
COCCOC(=O)C1=C(C)NC2=C(C(=O)CCC2)C1c1ccc(N(C)C)cc1 (stereo not given),/,-0.27,0.97,-6.5,3.06*,-10.1
O=C(Nc1ccccc1)N1CCN(c2cccc(C(F)(F)F)c2)CC1,-0.72,0.01,-3.91,-7.9,0.27,-11.1
Cc1ccc(Cl)cc1N1CCN(C(=O)CN(C2CCCCC2)S(C)(=O)=O)CC1,-0.93,-0.42,-4.86*,6.0,0.361,-11.4
COc1ccc(N2CCN(Cc3nc(N)nc(Nc4ccc(C)c(Cl)c4)n3)CC2)cc1,-2.21,-0.37,-5.2*,-24.2,1.04,0.1
Cc1nn(C)c(C)c1S(=O)(=O)N(CC(=O)N1CCc2ccccc2C1)c1ccc(C(C)C)cc1,-1.08,/,-4.8*,20.1,1.87,-2.9
C=CCOC(=O)C1=C(C)NC(SC)=C(C#N)C1c1cccs1 (stereo not given),-0.15,-2.35,-2.24,16.7,-0.865,-6.0
CCCC(C)n1[nH]c(=O)cc1N (stereo not given),2.13,1.02,/,14.3,-2.79*,1.7
CC(=O)N1CCc2cc(C(=O)CN3CCN(c4cccc(Cl)c4)CC3)ccc21,0.85,/,0.33,-13.4,1.27,-8.3
CCn1c(COc2cccc(C)c2)nc2ccccc21,-1.34,1.11,-3.99*,-9.5,1.34,-10.3
CCOc1ccc(NC(=O)CN(c2cccc(C(F)(F)F)c2)S(C)(=O)=O)cc1,0.16,-0.6,-3.79*,-5.8,-0.153,-12.9
CCN1CCN(c2cc(C)c3cc(NC(=O)c4cnccn4)ccc3n2)CC1,1.5,/,-0.0802,-3.8,-0.277,-12.8
O=C(Nc1ccc2c(c1)OCO2)c1c(F)cccc1F,2.03,0.03,-3.3*,-7.3,-1.05,-8.5
COCCCNC(=O)C(C#N)c1nc2ccccc2nc1N1CCN(Cc2ccccc2)CC1 (stereo not given),-1.38,-1.93,-8.99*,/,2.39,/
COc1ccc(N(C(=O)COc2ccc(C)cc2)S(=O)(=O)c2ccc(C)cc2)cc1,-0.72,/,/,/,/,/
Cc1nn(Cc2c(F)c(F)c(F)c(F)c2F)c(C)c1NC(=O)c1cccc(COc2ccc(Cl)cc2)c1,-0.78,0.08,-5.29*,-6.7,-0.453,-11.1
CCOc1ccc(CC(=O)NCc2ccc3c(c2)cc(C)n3C)cc1,/,/,-8.15*,/,1.22,/
CC(C)(C)c1ccc(C(=O)Nc2cccc3c(=O)[nH][nH]c(=O)c23)cc1,-0.62,-0.56,/,/,/,/
Cc1cc(C)nc(N/C(=N\S(=O)(=O)Cc2ccccc2)Nc2ccccc2Br)n1,-0.17,/,/,/,/,/
Cn1c(NC(=O)c2ccco2)cc(=O)n(C)c1=O,0.68,0.47,0.577,-18.9,7.87*,-5.9
